The source made the active and inactive calls. Rule for the calls: active = hit-call score of the fitted dose curve at least 0.9, where 1 is the maximum; inactive = score below 0.9.
What was measured:
[1] = biological target: Nuclear respiratory factor 1 (Homo sapiens) (UniProt Q16656); assay: ATG_NRF1_CIS: Attagene CIS-FACTORIAL HepG2 Assay for human Nuclear Respiratory Factor 1 (NRF1) Orphan Gene (AID 2282987); conditions: HepG2 NRF1 cis-element reporter, Attagene multiplex; actives raise or lower the signal
Chain of Nuclear respiratory factor 1 (Homo sapiens) (Q16656 whole entry, looked up): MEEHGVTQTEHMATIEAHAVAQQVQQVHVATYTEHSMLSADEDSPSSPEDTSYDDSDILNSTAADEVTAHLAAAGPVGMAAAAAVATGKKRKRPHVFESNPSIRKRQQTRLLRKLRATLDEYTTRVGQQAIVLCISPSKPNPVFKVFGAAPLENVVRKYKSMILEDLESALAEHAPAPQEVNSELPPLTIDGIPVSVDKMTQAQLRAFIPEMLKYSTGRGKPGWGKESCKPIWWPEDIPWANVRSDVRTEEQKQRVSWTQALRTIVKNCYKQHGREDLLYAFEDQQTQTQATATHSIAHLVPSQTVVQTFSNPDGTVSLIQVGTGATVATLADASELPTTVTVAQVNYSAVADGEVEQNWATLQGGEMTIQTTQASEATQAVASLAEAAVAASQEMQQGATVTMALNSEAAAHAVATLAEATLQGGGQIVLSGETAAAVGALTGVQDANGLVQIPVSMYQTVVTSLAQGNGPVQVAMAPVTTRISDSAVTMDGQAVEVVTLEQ
How it was run: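 Multiplexed cis-reporter assay, HepG2 cells, 24 h treatment. Total RNA → oligo(dT) RT → PCR with reporter-specific primers → 6-FAM primer extension → HpaI cut → CE. Bidirectional fit vs DMSO.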

[2] = ATG_NFI_CIS: Attagene CIS-FACTORIAL HepG2 Assay for human Nuclear Factor I (NFI) (AID 2282989); conditions: HepG2 cis-regulatory reporter, NFI response element transcription; actives raise or lower the signal
How it was run: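 Reporter transcripts were measured by RT-PCR with fluorescent primer extension and capillary electrophoresis 24 h post-treatment. HepG2 cells carried transiently transfected cis-regulated reporter constructs reporting endogenous factor activity; gain or loss fitted against DMSO baseline.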

[3] = biological target: Myc proto-oncogene protein (Homo sapiens) (UniProt P01106); assay: ATG_Myc_CIS: Attagene CIS-FACTORIAL HepG2 Assay for human Myelocytomatosis (Myc) Proto-Oncogene Transcription Factor (AID 2282990); conditions: HepG2, Attagene cis-reporter transcription factor activity; actives raise or lower the signal
Chain of Myc proto-oncogene protein (Homo sapiens) (P01106 whole entry, looked up): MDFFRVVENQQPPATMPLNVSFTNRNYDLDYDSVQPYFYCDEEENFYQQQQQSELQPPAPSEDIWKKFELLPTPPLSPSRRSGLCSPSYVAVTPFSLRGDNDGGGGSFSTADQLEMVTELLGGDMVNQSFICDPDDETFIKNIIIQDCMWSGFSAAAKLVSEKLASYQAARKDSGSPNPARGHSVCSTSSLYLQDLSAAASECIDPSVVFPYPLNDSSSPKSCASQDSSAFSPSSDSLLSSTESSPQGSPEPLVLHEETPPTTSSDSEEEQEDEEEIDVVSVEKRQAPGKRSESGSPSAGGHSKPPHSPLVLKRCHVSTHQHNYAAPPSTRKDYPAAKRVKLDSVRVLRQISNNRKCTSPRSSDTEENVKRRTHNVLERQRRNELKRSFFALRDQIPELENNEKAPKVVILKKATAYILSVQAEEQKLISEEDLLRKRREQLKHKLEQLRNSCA
How it was run: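 Transiently transfected HepG2 cells bearing cis-promoter reporter units for endogenous transcription factors; 24 h exposure. Reporter mRNA measured by RT-PCR, 6-FAM primer extension, HpaI cut and capillary electrophoresis; bidirectional fit relative to DMSO.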

[4] = ATG_NF_kB_CIS: Attagene CIS-FACTORIAL HepG2 Assay for human Nuclear Factor Kappa B (NF-kB) (AID 2282991); conditions: HepG2 Attagene cis-factorial NF-kB reporter mRNA; actives raise or lower the signal
How it was run: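 Transient MRTU transfection of human HepG2 liver cells → 24 h chemical exposure → total RNA, oligo(dT) RT → PCR, 6-FAM primer extension, HpaI digest 2 h 37 C → CE fragment analysis. Bidirectional fitting, DMSO negative control.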

[5] = ATG_NRF2_ARE_CIS: Attagene CIS-FACTORIAL HepG2 Assay for human Nuclear Factor Erythroid 2 Related Factor 2 (NFR2) response to Antioxidant Response Elements (ARE) (AID 2282992); conditions: HepG2 Attagene ARE/NRF2 reporter, transcription factor activity; actives raise or lower the signal;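 for AC50: reporter mRNA level measured by RT-PCR and capillary electrophoresis fluorescence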
How it was run: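 HepG2 cells transiently transfected with multiplexed cis-element reporter constructs, 24 h after chemical dosing; reporter mRNA quantified by RT-PCR, fluorescent primer extension, HpaI digestion and capillary electrophoresis. Bidirectional fit relative to DMSO.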

[6] = ATG_Oct_MLP_CIS: Attagene CIS-FACTORIAL HepG2 Assay for human Octamer-Binding Transcription Factor (Oct) (AID 2282993); conditions: HepG2 Attagene cis-factorial Oct reporter, mRNA; actives raise or lower the signal
How it was run: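 Readout is reporter transcript level from RT-PCR with fluorescent primer extension and capillary electrophoresis, fitted in both directions against DMSO. Transfected HepG2 reporter units report endogenous factor activity after 24 h dosing.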

[7] = biological target: Cellular tumor antigen p53 (Homo sapiens) (UniProt P04637); assay: ATG_p53_CIS: Attagene CIS-FACTORIAL HepG2 Assay for human p53 Transcription Factor (AID 2282994); conditions: HepG2 p53 cis-element reporter, Attagene mRNA; actives raise or lower the signal
Chain of Cellular tumor antigen p53 (Homo sapiens) (P04637 whole entry, looked up): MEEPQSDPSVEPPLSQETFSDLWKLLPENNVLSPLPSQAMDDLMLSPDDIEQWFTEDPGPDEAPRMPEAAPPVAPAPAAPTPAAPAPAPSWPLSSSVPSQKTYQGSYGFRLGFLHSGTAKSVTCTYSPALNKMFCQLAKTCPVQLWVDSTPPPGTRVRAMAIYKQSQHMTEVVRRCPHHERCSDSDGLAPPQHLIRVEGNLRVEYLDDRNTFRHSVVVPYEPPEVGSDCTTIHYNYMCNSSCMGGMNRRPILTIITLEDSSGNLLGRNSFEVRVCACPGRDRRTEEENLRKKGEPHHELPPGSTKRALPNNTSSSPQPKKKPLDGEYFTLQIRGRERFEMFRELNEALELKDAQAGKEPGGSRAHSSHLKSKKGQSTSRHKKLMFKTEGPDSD
How it was run: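 HepG2 cells transiently transfected with cis-regulated multiple reporter transcription units, dosed 24 h. Reporter mRNA measured by RT-PCR, 6-FAM primer extension, HpaI digestion and capillary electrophoresis; bidirectional fit relative to DMSO.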

[8] = BSK_3C_uPAR: BioMAP Diversity Plus: 3C Assay for Urokinase-type plasminogen activator receptor (uPAR) Biomarker Activity (AID 2282998); conditions: BioMAP 3C HUVEC, uPAR biomarker ELISA; actives raise or lower the signal
How it was run: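 Cell-surface uPAR on HUVEC (3C system) read by ELISA at 24 h post-treatment, with DMSO as baseline and fitting in both directions. Parallel cultures stained with SRB to flag overt cytotoxicity.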

[9] = BSK_3C_VCAM1: BioMAP Diversity Plus: 3C Assay for Vascular cell adhesion molecule 1 (VCAM1) Biomarker Activity (AID 2282999); conditions: BioMAP 3C HUVEC, VCAM1 ELISA, cytokine-stimulated; actives raise or lower the signal
How it was run: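 Human umbilical vein endothelial cells (3C system), biomarker read by ELISA 24 h after dosing; bidirectional fit against DMSO baseline. Cytotoxicity tracked by SRB total-protein staining in parallel cultures at biomarker time.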

Measured: AC50

C=C(C)C(=O)OCCOC(=O)C(=C)C
not listed: [8] | [9]
inactive: all other assays above

CCC(C)C(=O)OC (stereo not given)
not listed: [8] | [9]
inactive: all other assays above

CCNc1nc(NC(C)(C)C)nc(OC)n1
inactive: all assays above

CC(=O)OC(C)c1ccccc1 (stereo not given)
not listed: [8] | [9]
inactive: all other assays above

C=CC(=O)OCCCCCCCCCC
active: [5] 94.5 µM
not listed: [8] | [9]
inactive: all other assays above

CO[Si](CCCS)(OC)OC
not listed: [8] | [9]
inactive: all other assays above

CC/C=C\CCOC(=O)c1ccccc1O
active: [5] 100 µM | [7] 138 µM | [8] 31.8 µM | [9] 30.1 µM
inactive: all other assays above

CCCCCCCCCCCCCC(=O)OC(C)C
not listed: [8] | [9]
inactive: all other assays above

c1ccc(-c2nc3ccccc3[nH]2)cc1
active: [3] 26.1 µM
not listed: [8] | [9]
inactive: all other assays above

CC(=O)OC1CCCCC1
not listed: [8] | [9]
inactive: all other assays above

O=C(C=Cc1ccccc1)OCCc1ccccc1
active: [5] 20.4 µM
not listed: [8] | [9]
inactive: all other assays above

Clc1cccnc1
not listed: [8] | [9]
inactive: all other assays above

CCCCNC(=S)NCCCC
not listed: [8] | [9]
inactive: all other assays above

CCCCOCCOC(=O)COc1ccc(Cl)cc1Cl
not listed: [8] | [9]
inactive: all other assays above

CCCSSCCC
not listed: [8] | [9]
inactive: all other assays above

COc1nccnc1CC(C)C
not listed: [8] | [9]
inactive: all other assays above

CCC1COC(=O)O1 (stereo not given)
not listed: [8] | [9]
inactive: all other assays above

Cc1cc(C)c(C=O)c(C)c1
not listed: [6] | [8] | [9]
inactive: all other assays above

CCCCC(=O)O
not listed: [4] | [8] | [9]
inactive: all other assays above

CC(C)OC(=O)c1ccccc1
not listed: [6] | [8] | [9]
inactive: all other assays above

CCCCCC1=CCCC1=O
active: [5] 55.8 µM
not listed: [7]
inactive: all other assays above

CC(=O)/C=C/C1C(C)=CCCC1(C)C (stereo not given)
inactive: [1] | [2] | [3] | [5]

CCCCC(C=O)CC (stereo not given)
inactive: [1] | [2] | [3] | [5]

CC(C)=NNC(N)=S
not listed: [6] | [8] | [9]
inactive: all other assays above

C=C[C@@]1(C)CC(=O)[C@]2(O)[C@@]3(C)[C@@H](O)CCC(C)(C)[C@@H]3[C@H](O)[C@H](OC(C)=O)[C@@]2(C)O1
active: [5] 2.95 µM | [7] 0.983 µM
inactive: [1] | [2] | [3] | [6]

CCOc1ccc(NC(N)=O)cc1
inactive: [1] | [2] | [3] | [5]

CC(C)(C)N
not listed: [4] | [8] | [9]
inactive: all other assays above

C=CCCCCCCCCC=O
inactive: all assays above

O=C(O)CCCC(=O)O
not listed: [4] | [8] | [9]
inactive: all other assays above

CCCCCC(=O)OCC
not listed: [6] | [8] | [9]
inactive: all other assays above

CC(C)(CO)C(O)C(=O)NCCCO (stereo not given)
inactive: [1] | [2] | [3] | [5] | [6]

Source: PubChem BioAssay (EPA / NIEHS)
